Values without a mark were called inactive. For some assays here: Results with a measured potency or affinity are listed apart. Activity calls are given as the source filed them. Unless noted, no rule for the calls is given here.
What was measured:
[1] = antimalarial activity against Dd2 strain (AID 2302;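 active = growth inhibition above 50% at the single 2 µM test dose, taken to imply half-maximal potency below 2 µM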;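 also: 0% = DMSO untreated growth and 100% = chloroquine plus artemisinin killed control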); conditions: P. falciparum Dd2 in RBCs, LDH growth readout, 72 h; at 2 µM; hits give high values
[2] = HepG2 cytotoxicity, primary screen, cytotoxicity control for P. falciparum antimalarial project, cell-based, ATP luminescence (AID 2303;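 active = inhibition above 50%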;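 also: 0% = DMSO wells and 100% = digitonin-killed cells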); conditions: HepG2 viability, 24-48 h, at 10 µM, hits give high values
[3] = molecular target: L-lactate dehydrogenase (Plasmodium falciparum (isolate CDC / Honduras)) (UniProt Q27743); test: PfLDH activity inhibition – cell lysate, 3D7 strain, counter-screen for P. falciparum growth inhibition project (AID 2304);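 also: 0% = vehicle and 100% = reference inhibitor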; conditions: P. falciparum 3D7 crude extract, LDH APAD/NBT absorbance; at 2 µM; hits give high values
[4] = inhibition of 3D7 malaria parasite growth – strain 3D7 (AID 2306);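 also: 0% = DMSO wells and 100% = chloroquine plus artemisinin control wells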; conditions: P. falciparum 3D7 erythrocytic growth, LDH absorbance, 72 h; at 2 µM; hits give high values
[5] = molecular target: Calcium-dependent protein kinase 1 (Plasmodium falciparum (isolate 3D7)) (UniProt P62344); test: PfCDPK1 kinase inhibitors, biochemical, TCAMS library (AID 1159585; cut-off not given, nearly all actives have IC50 up to about 0.98 µM;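 also: inhibitors leave more ATP so luminescence rises with inhibition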); conditions: recombinant PfCDPK1, Kinase-Glo ATP depletion luminescence
[6] = molecular target: Plasmodium falciparum protein kinase 6 (PK6, PF3D7_1337100) (UniProt Q8IDW1); test: PfPK6 kinase inhibitors, biochemical, TCAMS library (AID 1159586); conditions: recombinant PfPK6, Kinase-Glo ATP depletion luminescence
[7] = molecular target: Protein kinase 7 (PK7), Plasmodium falciparum 3D7 (PF3D7_0213400) (UniProt Q7YTF7); test: inhibition of Plasmodium PK7 catalytic activity – biochemical, TCAMS antimalarial set, Kinase-Glo luminescence (AID 1159587); conditions: recombinant PfPK7, Kinase-Glo ATP depletion luminescence
[8] = molecular target: Calcium-dependent protein kinase 4 (Plasmodium falciparum (isolate 3D7)) (UniProt Q8IBS5); test: PfCDPK4 kinase inhibitors, biochemical, TCAMS library (AID 1159588; cut-off not given, nearly all actives have IC50 up to about 0.91 µM); conditions: recombinant PfCDPK4, Kinase-Glo ATP depletion luminescence
Chain of Calcium-dependent protein kinase 4 (Plasmodium falciparum (isolate 3D7)) (Q8IBS5 whole entry, looked up): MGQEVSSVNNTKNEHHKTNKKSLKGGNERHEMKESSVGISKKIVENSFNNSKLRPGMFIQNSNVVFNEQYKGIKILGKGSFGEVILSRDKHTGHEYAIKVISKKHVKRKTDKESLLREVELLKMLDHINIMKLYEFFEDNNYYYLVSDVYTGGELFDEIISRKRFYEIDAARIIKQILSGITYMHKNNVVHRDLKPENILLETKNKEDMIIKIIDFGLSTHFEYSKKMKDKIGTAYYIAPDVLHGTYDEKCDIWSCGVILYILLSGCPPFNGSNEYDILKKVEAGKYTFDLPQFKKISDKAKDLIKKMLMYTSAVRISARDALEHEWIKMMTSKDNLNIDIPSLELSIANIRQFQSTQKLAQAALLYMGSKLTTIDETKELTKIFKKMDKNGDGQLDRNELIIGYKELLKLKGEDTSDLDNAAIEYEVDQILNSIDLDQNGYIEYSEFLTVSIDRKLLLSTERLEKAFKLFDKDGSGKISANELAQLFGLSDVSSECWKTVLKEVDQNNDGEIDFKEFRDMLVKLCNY

Chain of L-lactate dehydrogenase (Plasmodium falciparum (isolate CDC / Honduras)) (Q27743 whole entry, looked up): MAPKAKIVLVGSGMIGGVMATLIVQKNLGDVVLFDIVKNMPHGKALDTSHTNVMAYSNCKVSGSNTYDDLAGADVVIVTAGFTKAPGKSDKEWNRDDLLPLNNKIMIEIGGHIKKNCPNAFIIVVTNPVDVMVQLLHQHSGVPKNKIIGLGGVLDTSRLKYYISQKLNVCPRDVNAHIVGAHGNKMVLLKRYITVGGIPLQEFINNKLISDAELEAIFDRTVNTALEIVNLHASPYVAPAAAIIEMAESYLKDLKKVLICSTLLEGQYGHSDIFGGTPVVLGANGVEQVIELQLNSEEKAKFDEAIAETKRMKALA
Chain of Calcium-dependent protein kinase 1 (Plasmodium falciparum (isolate 3D7)) (P62344 whole entry, looked up): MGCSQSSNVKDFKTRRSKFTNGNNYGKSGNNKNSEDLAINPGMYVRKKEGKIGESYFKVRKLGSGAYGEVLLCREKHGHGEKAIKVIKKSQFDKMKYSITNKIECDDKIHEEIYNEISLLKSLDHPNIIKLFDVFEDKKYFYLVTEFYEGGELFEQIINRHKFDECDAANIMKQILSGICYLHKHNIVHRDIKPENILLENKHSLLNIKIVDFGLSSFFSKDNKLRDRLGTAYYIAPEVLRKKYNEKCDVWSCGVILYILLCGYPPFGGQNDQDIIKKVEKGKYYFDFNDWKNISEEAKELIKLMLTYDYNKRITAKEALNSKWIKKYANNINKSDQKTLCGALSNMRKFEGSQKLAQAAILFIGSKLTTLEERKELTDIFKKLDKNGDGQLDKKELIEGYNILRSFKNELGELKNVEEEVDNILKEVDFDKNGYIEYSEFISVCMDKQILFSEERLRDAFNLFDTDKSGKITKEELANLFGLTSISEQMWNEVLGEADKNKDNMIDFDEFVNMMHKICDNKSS
Chain of Protein kinase 7 (PK7), Plasmodium falciparum 3D7 (PF3D7_0213400) (Q7YTF7 1-343): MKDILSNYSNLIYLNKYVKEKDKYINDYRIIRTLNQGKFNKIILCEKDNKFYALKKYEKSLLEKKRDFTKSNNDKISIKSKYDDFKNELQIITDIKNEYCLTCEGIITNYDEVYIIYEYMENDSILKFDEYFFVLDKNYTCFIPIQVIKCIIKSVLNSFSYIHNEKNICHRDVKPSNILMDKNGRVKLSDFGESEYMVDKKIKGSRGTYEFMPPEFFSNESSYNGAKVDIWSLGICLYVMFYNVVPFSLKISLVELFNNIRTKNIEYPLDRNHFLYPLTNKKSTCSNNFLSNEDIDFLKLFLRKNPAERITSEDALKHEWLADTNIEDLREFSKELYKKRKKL
Chain of Plasmodium falciparum protein kinase 6 (PK6, PF3D7_1337100) (Q8IDW1 1-305): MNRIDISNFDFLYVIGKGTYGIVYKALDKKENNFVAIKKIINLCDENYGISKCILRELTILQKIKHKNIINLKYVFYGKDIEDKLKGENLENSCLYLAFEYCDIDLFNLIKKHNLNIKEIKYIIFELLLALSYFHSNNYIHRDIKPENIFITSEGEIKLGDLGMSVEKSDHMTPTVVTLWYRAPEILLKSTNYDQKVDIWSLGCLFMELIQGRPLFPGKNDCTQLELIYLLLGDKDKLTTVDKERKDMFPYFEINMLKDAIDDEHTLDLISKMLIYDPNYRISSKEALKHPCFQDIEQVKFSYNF

CN1CCC(N2CCN(Cc3cccc(-c4cccc(-c5nc6ccccc6[nH]5)c4)c3)CC2)CC1
growth inhibition [1]: 100% (active)
inhibition [2]: 19%
inhibition [3]: -1%
growth inhibition [4]: 100% (active)
outcome [5]: inactive
outcome [6]: inactive
outcome [7]: inactive
outcome [8]: inactive

Cc1cccc2[nH]c(-c3ccc(-c4ccc(CNCc5cccc(N)c5)cc4)cc3)nc12
growth inhibition [1]: 84% (active)
inhibition [2]: 12%
inhibition [3]: -9%
growth inhibition [4]: 102% (active)
outcome [5]: inactive
outcome [6]: inactive
outcome [7]: inactive
outcome [8]: inactive

N#Cc1cc(C(=O)c2cc(Cl)ccc2O)cn(-c2cc(Cl)cc(Cl)c2)c1=O
growth inhibition [1]: 32%
inhibition [2]: 34%
inhibition [3]: -8%
growth inhibition [4]: 93% (active)
outcome [5]: inactive
outcome [6]: inactive
outcome [7]: inactive
outcome [8]: inactive

CCN1CCCC1CNC(=O)c1cc2c(-c3ccc(Cl)cc3)nn(C)c2s1 (stereo not given)
growth inhibition [1]: 20%
inhibition [2]: 27%
inhibition [3]: -9%
growth inhibition [4]: 96% (active)
outcome [5]: inactive
outcome [6]: inactive
outcome [7]: inactive
outcome [8]: inactive

COc1cccc(CN2CCC3(CC2)CN(C(=O)Nc2ccc(Cl)c(Cl)c2)C3)c1
growth inhibition [1]: 2%
inhibition [2]: 29%
inhibition [3]: 2%
growth inhibition [4]: 97% (active)
outcome [5]: inactive
outcome [6]: inactive
outcome [7]: inactive
outcome [8]: inactive

COc1ccc2nc3cc(Cl)ccc3c(NCCNCC(O)CO)c2n1 (stereo not given)
growth inhibition [1]: 101% (active)
inhibition [2]: 12%
inhibition [3]: 2%
growth inhibition [4]: 100% (active)
outcome [5]: inactive
outcome [6]: inactive
outcome [7]: inactive
outcome [8]: inactive

CCN(CC)CCn1c(=N)n(CC(O)c2ccc(Cl)c(Cl)c2)c2ccccc21 (stereo not given)
growth inhibition [1]: 88% (active)
inhibition [2]: 35%
inhibition [3]: 6%
growth inhibition [4]: 99% (active)
outcome [5]: inactive
outcome [6]: inactive
outcome [7]: inactive
outcome [8]: inactive

Nc1ccc(Oc2ccc(Cc3cnc(N)nc3N)cc2)cc1
growth inhibition [1]: 5%
inhibition [2]: 10%
inhibition [3]: -3%
growth inhibition [4]: 86% (active)
outcome [5]: inactive
outcome [6]: inactive
outcome [7]: inactive
outcome [8]: inactive

CO/C(=C\C=C\c1cc2cc(Cl)c(Cl)cc2[nH]1)C(=O)NC1CCN(CCOc2ccccc2)CC1
growth inhibition [1]: 94% (active)
inhibition [2]: 35%
inhibition [3]: -3%
growth inhibition [4]: 101% (active)
outcome [5]: inactive
outcome [6]: inactive
outcome [7]: inactive
outcome [8]: inactive

COc1cc(C)nc2ccc(NC(=O)Nc3cccc4ccccc34)cc12
growth inhibition [1]: 48%
inhibition [2]: 27%
inhibition [3]: -3%
growth inhibition [4]: 91% (active)
outcome [5]: inactive
outcome [6]: inactive
outcome [7]: inactive
outcome [8]: inactive

COc1cc2nc(C)nc(Nc3ccc4c(ccn4Cc4ccccc4)c3)c2cc1OC
growth inhibition [1]: 99% (active)
inhibition [2]: 2%
inhibition [3]: -7%
growth inhibition [4]: 101% (active)
outcome [5]: inactive
outcome [6]: inactive
outcome [7]: inactive
outcome [8]: inactive

O=C(NC1CCN(Cc2ccccc2)C1)c1ccc(Nc2ccc(Br)cc2)nc1 (stereo not given)
growth inhibition [1]: 21%
inhibition [2]: 19%
inhibition [3]: -1%
growth inhibition [4]: 94% (active)
outcome [5]: inactive
outcome [6]: inactive
outcome [7]: inactive
outcome [8]: inactive

O=C(N[C@H]1CCN(CCc2ccc(O[C@H]3CCNC3)c(F)c2)C1)c1ccc(Cl)c(Cl)c1
growth inhibition [1]: 23%
inhibition [2]: 39%
inhibition [3]: 2%
growth inhibition [4]: 95% (active)
outcome [5]: inactive
outcome [6]: inactive
outcome [7]: inactive
outcome [8]: inactive

CN(CC(=O)Nc1cc(C(F)(F)F)ccc1-n1cncn1)Cc1ccc2ccccc2c1
growth inhibition [1]: 99% (active)
inhibition [2]: 18%
inhibition [3]: 3%
growth inhibition [4]: 98% (active)
outcome [5]: inactive
outcome [6]: inactive
outcome [7]: inactive
outcome [8]: inactive

NC1=NC(c2ccccc2)(c2ccccc2)C(=O)N1CCOc1ccccc1
growth inhibition [1]: 57% (active)
inhibition [2]: 42%
inhibition [3]: 0%
growth inhibition [4]: 90% (active)
outcome [5]: inactive
outcome [6]: inactive
outcome [7]: inactive
outcome [8]: inactive

COc1ccc2nccc([C@@H](O)CN3CCC(NCc4ccc5c(c4)NC(=O)C(C)S5)CC3)c2c1 (stereo not given in full)
growth inhibition [1]: 72% (active)
inhibition [2]: 7%
inhibition [3]: 2%
growth inhibition [4]: 99% (active)
outcome [5]: inactive
outcome [6]: inactive
outcome [7]: inactive
outcome [8]: inactive

CCN(CC)CCOc1ccc(C(O)(C#CC(O)(c2ccccc2)c2ccc(OCCN(CC)CC)cc2)c2ccccc2)cc1 (stereo not given)
growth inhibition [1]: 99% (active)
inhibition [2]: 81% (active)
inhibition [3]: 4%
growth inhibition [4]: 99% (active)
outcome [5]: inactive
outcome [6]: inactive
outcome [7]: inactive
outcome [8]: inactive

Cc1cc(=O)[nH]c(/N=C(/N)NOCc2ccccc2)n1
growth inhibition [1]: 1%
inhibition [2]: 0%
inhibition [3]: 0%
growth inhibition [4]: 101% (active)
outcome [5]: inactive
outcome [6]: inactive
outcome [7]: inactive
outcome [8]: inactive

Cc1csc(NC(=O)c2cn(-c3ccccc3)nc2-c2cccs2)n1
growth inhibition [1]: 12%
inhibition [2]: -1%
inhibition [3]: 4%
growth inhibition [4]: 95% (active)
outcome [5]: inactive
outcome [6]: inactive
outcome [7]: inactive
outcome [8]: inactive

O=C(NC1CCCC1)c1cc2c(=O)n3ccccc3nc2nc1NCCc1ccccc1
growth inhibition [1]: 61% (active)
inhibition [2]: 19%
inhibition [3]: 2%
growth inhibition [4]: 101% (active)
outcome [5]: inactive
outcome [6]: inactive
outcome [7]: inactive
outcome [8]: inactive

O=C1C(c2ccccc2)=C(Nc2ccc(OC(F)(F)F)cc2)c2ccccc21
growth inhibition [1]: 96% (active)
inhibition [2]: 18%
inhibition [3]: 1%
growth inhibition [4]: 96% (active)
outcome [5]: inactive
outcome [6]: inactive
outcome [7]: inactive
outcome [8]: inactive

CC(C)Cn1c(Sc2ccc(C#N)c([N+](=O)[O-])c2)nnc1-c1ccccc1
growth inhibition [1]: 12%
inhibition [2]: 17%
inhibition [3]: 2%
growth inhibition [4]: 83% (active)
outcome [5]: inactive
outcome [6]: inactive
outcome [7]: inactive
outcome [8]: inactive

CCOC(=O)C1=C(C)NC2=C(C(=O)CCC2)C1c1cn(Cc2ccc(Cl)cc2Cl)nc1-c1ccccc1 (stereo not given)
growth inhibition [1]: 96% (active)
inhibition [2]: -5%
inhibition [3]: -2%
growth inhibition [4]: 100% (active)
outcome [5]: inactive
outcome [6]: inactive
outcome [7]: inactive
outcome [8]: inactive

N#Cc1cccc(NC(=O)Nc2cccc(-c3cccc(-c4nc5ccc(F)cc5[nH]4)c3)c2)c1
growth inhibition [1]: 66% (active)
inhibition [2]: 60% (active)
inhibition [3]: 0%
growth inhibition [4]: 102% (active)
outcome [5]: inactive
outcome [6]: inactive
outcome [7]: inactive
outcome [8]: inactive

CCCCC(O)c1cc(O)c2c(c1)OC(C)(C)CC2C1=CCN(Cc2ccc3ccccc3c2)CC1 (stereo not given)
growth inhibition [1]: 97% (active)
inhibition [2]: 7%
inhibition [3]: 3%
growth inhibition [4]: 100% (active)
outcome [5]: inactive
outcome [6]: inactive
outcome [7]: inactive
outcome [8]: inactive

Cc1ccc(-n2c(Sc3ncnc4sccc34)nnc2N2CCCC2)cc1
growth inhibition [1]: 100% (active)
inhibition [2]: 0%
inhibition [3]: -3%
growth inhibition [4]: 99% (active)
outcome [5]: inactive
outcome [6]: inactive
outcome [7]: inactive
outcome [8]: inactive

CCC[C@@H]([C@@H](CC(C)C)C(=O)N[C@@H](CCCCNC(=O)c1cccc(OC)c1)C(=O)Nc1nccs1)N(O)C=O
growth inhibition [1]: 99% (active)
inhibition [2]: 5%
inhibition [3]: -4%
growth inhibition [4]: 100% (active)
outcome [5]: inactive
outcome [6]: inactive
outcome [7]: inactive
outcome [8]: inactive

CC1(CCCCN2CCC(Oc3ccc(F)cc3F)CC2)C(=O)Nc2ccccc21 (stereo not given)
growth inhibition [1]: 6%
inhibition [2]: 6%
inhibition [3]: -6%
growth inhibition [4]: 99% (active)
outcome [5]: inactive
outcome [6]: inactive
outcome [7]: inactive
outcome [8]: inactive

CCc1c[nH]c2c(N3CCCS3(=O)=O)cc(C(=O)N[C@@H](Cc3ccccc3)[C@H](O)CNC(C)(C)c3cccc(C(F)(F)F)c3)cc12
growth inhibition [1]: 99% (active)
inhibition [2]: 20%
inhibition [3]: 2%
growth inhibition [4]: 97% (active)
outcome [5]: inactive
outcome [6]: inactive
outcome [7]: inactive
outcome [8]: inactive

O=C(Nc1ccc2c(c1)CCC2)N[C@H]1CCN(Cc2ccc(OCCCN3CCCCC3)cc2)C1
growth inhibition [1]: -2%
inhibition [2]: 9%
inhibition [3]: -2%
growth inhibition [4]: 96% (active)
outcome [5]: inactive
outcome [6]: inactive
outcome [7]: inactive
outcome [8]: inactive

Cc1nc(-c2cccc(C(F)(F)F)c2)n2nc(Nc3ccc(OCCN4CCCC4)cc3)ncc12
growth inhibition [1]: 29%
inhibition [2]: 30%
inhibition [3]: -3%
growth inhibition [4]: 99% (active)
outcome [5]: inactive
outcome [6]: inactive
outcome [7]: inactive
outcome [8]: inactive

CS(=O)(=O)CCNCc1nc(-c2ccc3ncnc(Nc4ccc(OCc5ccccc5)c(Cl)c4)c3c2)cs1
growth inhibition [1]: 55% (active)
inhibition [2]: 13%
inhibition [3]: 2%
growth inhibition [4]: 99% (active)
outcome [5]: inactive
outcome [6]: inactive
outcome [7]: inactive
outcome [8]: inactive

COc1cc(OC)cc(C(=O)Nc2cccc(-c3cn4ccc(C)cc4n3)c2)c1
growth inhibition [1]: 45%
inhibition [2]: 4%
inhibition [3]: 0%
growth inhibition [4]: 86% (active)
outcome [5]: inactive
outcome [6]: inactive
outcome [7]: inactive
outcome [8]: inactive

COC(=O)c1ccc2nc(-c3ccc(C(=O)NCc4ccc(Cl)c(Cl)c4)cc3)[nH]c2c1
growth inhibition [1]: 3%
inhibition [2]: 1%
inhibition [3]: -2%
growth inhibition [4]: 95% (active)
outcome [5]: inactive
outcome [6]: inactive
outcome [7]: inactive
outcome [8]: inactive

CCN(CC)CCN(Cc1ccc(-c2ccc(C(F)(F)F)cc2)cc1)C(=O)Cn1c(CCc2ccc(F)c(C#N)c2)nc(=O)c2ccccc21
growth inhibition [1]: 55% (active)
inhibition [2]: 18%
inhibition [3]: -2%
growth inhibition [4]: 98% (active)
outcome [5]: inactive
outcome [6]: inactive
outcome [7]: inactive
outcome [8]: inactive

Cn1nc(C(F)(F)F)c(-c2ccc(F)cc2)c1NC(=O)Nc1ccc(F)cc1
growth inhibition [1]: 99% (active)
inhibition [2]: 5%
inhibition [3]: -2%
growth inhibition [4]: 100% (active)
outcome [5]: inactive
outcome [6]: inactive
outcome [7]: inactive
outcome [8]: inactive

CC1CN(c2ccc(NC(=O)c3ccsc3)cc2C(=O)N2CCN(Cc3ccc(C(C)(C)C)cc3)CC2)CC(C)O1 (stereo not given)
growth inhibition [1]: 80% (active)
inhibition [2]: 12%
inhibition [3]: 7%
growth inhibition [4]: 90% (active)
outcome [5]: inactive
outcome [6]: inactive
outcome [7]: inactive
outcome [8]: inactive

Cc1nc(-c2ccc(-c3ccc(C(=O)Nc4ccc(C(C)C)c(OCCN(C)C)c4)cc3)c(C)c2)no1
growth inhibition [1]: 45%
inhibition [2]: 49%
inhibition [3]: -2%
growth inhibition [4]: 99% (active)
outcome [5]: inactive
outcome [6]: inactive
outcome [7]: inactive
outcome [8]: inactive

O=C(Nc1ccc(-c2nc3ccccc3[nH]2)cc1)c1ccc(N2CCOCC2)c([N+](=O)[O-])c1
growth inhibition [1]: 28%
inhibition [2]: 47%
inhibition [3]: -8%
growth inhibition [4]: 101% (active)
outcome [5]: inactive
outcome [6]: inactive
outcome [7]: inactive
outcome [8]: inactive

O=C(Nc1cccc(-c2ccc(CN3CCCC3)cc2)c1)c1cccc(Cl)c1
growth inhibition [1]: 61% (active)
inhibition [2]: 32%
inhibition [3]: -3%
growth inhibition [4]: 100% (active)
outcome [5]: inactive
outcome [6]: inactive
outcome [7]: inactive
outcome [8]: inactive

— PubChem BioAssay
